From PubChem BioAssay AID686971 (National Center for Advancing Translational Sciences (NCATS), 2013)
In all, about 360,000 compounds went through this assay and about 7,500 (2.1%) were called active. Inconclusive results (about 8%) are left out. This is one part of a sample in which actives are shown more often than they occur. Values without a mark were called inactive. The call rests on the fitted dose curve; in most records, active means well fitted cell-killing curve with a large enough effect; inconclusive means small, poorly fitted or top-dose-only effect, or effect the other way, or another doubt; inactive means no such curve, though single readings can be large or run the other way.

Assay: qHTS for induction of synthetic lethality in tumor cells producing 2HG: qHTS for the HT-1080-IDH1KD cell line;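 on activity, negative = toxicity: 0% = DMSO wells and -100% = cell-free medium wells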
Settings: HT-1080 IDH1 knockdown viability, ATP luminescence, 48 h; series mostly up to 46.1 µM; activity, negative = toxicity: at the top concentration
How it was run: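 % activity derives from luminescence (CellTiter-Glo), normalised to DMSO and no-cell wells. HT-1080-IDH1KD cells, 750/well, had 48 h compound exposure at 37 °C.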
Potency means the concentration at half of the fitted maximal effect.

Row | SMILES | activity, negative = toxicity [%] | Potency
1 | CC1(C(=O)NS(=O)(=O)c2ccc(C#N)cc2)CCN1C(=O)c1ccc(C2CCCCC2)cc1 (stereo not drawn) | -17.3 | 
2 | O=C(NCc1cccc(C(F)(F)F)c1)c1ccc2sc(COCCO)nc2c1 | -7.31 | 
3 | COc1ccc(-n2c(-c3ccc(Cl)cc3)n[nH]c2=S)c(OC)c1 | 4.73 | 
4 | Cc1cc2nnc(SCC(=O)N3CCN(c4ccccc4)CC3)n2c(N)n1 | 21.7 | 
5 | Cc1ccc(S(=O)(=O)N(Cc2cccc([N+](=O)[O-])c2)C(=O)N2CCN(C)CC2)cc1 | -11.9 | 
6 | COc1ccc(NC(=O)NCc2ccc3c(c2)OCO3)c(OC)c1 | 12.4 | 
7 | O=C(NCCc1ccc(Cl)cc1)c1cccc(N2CCCC2=O)c1 | -1.86 | 
8 | CCc1nc2ccc(C(=O)N(C)Cc3ccco3)cn2c1N(C)C(=O)Cc1ccccc1 | 0 | 
9 | CC(C)(C)c1cc(C(=O)NN)n(Cc2ccc(Cl)cc2Cl)n1 |  | 14.6 µM (active)
10 | C[C@@H]1CN([C@@H](C)CO)C(=O)CCCn2nncc2CO[C@@H]1CN(C)S(=O)(=O)c1ccc(-c2ccccc2)cc1 | -1.95 | 
11 | Cc1cc(C)nc(S/C=C/C(=O)c2ccccc2)n1 |  | 3.66 µM (active)
12 | Clc1ccc2nc(-c3ccccc3)nc(C(Cl)Cl)c2c1 |  | 7.31 µM (active)
13 | CCCNC(=O)C1(C)CCN(C(=O)c2ccc(F)cc2Cl)C1 (stereo not drawn) | 21.7 | 
14 | COc1ccc(CNC2CCCCC2)cc1 | -1.73 | 
15 | CN(C)S(=O)(=O)Oc1ccccc1C(=O)Nc1ccccc1Cl | 11 | 
16 | CCOC(=O)c1cc(NC(=O)c2cccnc2)ccn1 | 2.72 | 
17 | CCOC(=O)C1CCCN(C(=O)c2ccc(C)c(F)c2)CC1 (stereo not drawn) | 1.99 | 
18 | CSc1ncccc1C(=O)N1CCCC(Nc2ccc(F)c(F)c2)C1 (stereo not drawn) | -11 | 
19 | CN(C)C1CN(Cc2cn(Cc3ccccc3)nn2)S(=O)(=O)C1 (stereo not drawn) | 8.37 | 
20 | CC1=C(C)CC(C(=O)NNC(=O)c2ccccc2O)C(C(=O)O)C1 (stereo not drawn) | -13.2 | 
21 | CC[C@@H]1Cc2cc(O)ccc2C2=C1c1ccc(O)cc1C[C@H]2CC |  | 14.6 µM (active)

Row | SMILES | activity, negative = toxicity [%] | Potency
22 | COc1cccc(-c2nnc(NC(=O)c3ccc(S(=O)(=O)N(CC(C)C)CC(C)C)cc3)o2)c1 |  | 2.59 µM (active)
23 | CCCCCc1c(-c2cccc(Br)c2)ncn1CCc1ccccc1OC |  | 18.4 µM (active)
24 | CCCCN1C(=O)C(CC(=O)NCc2cccs2)CC(C(=O)N2CCOCC2)=C1C (stereo not drawn) | -0.279 | 
25 | CCc1c(N=O)c(-c2ccccc2)n(O)[n+]1[O-] | -7.78 | 
26 | Nc1nc2ncccn2c1-c1ccccc1 | 23.7 | 
27 | CC1(C(=O)NCc2ccc3c(c2)OCO3)CCN1C(=O)Cc1cccs1 (stereo not drawn) | 27.3 | 
28 | COc1cccc(/C=N/NC(=O)CNC(=O)c2ccc(S(=O)(=O)N3CCOCC3)cc2)c1OC | -7.17 | 
29 | CC(C)c1cc(C(=O)N(C)C2CCCN(Cc3ccccc3F)C2)n(C)n1 (stereo not drawn) | -6.92 | 
30 | NCCCCC(C(=O)O)N(C(=O)OCc1ccccc1)C(=O)OCc1ccccc1 (stereo not drawn) | 27.1 | 
31 | Cc1nc(N2CCN(c3ccccn3)CC2)c2c(C)c(C(=O)Nc3ccc(F)c(Cl)c3)sc2n1 | 14.8 | 
32 | COc1cc(/C=C/C(=O)Nc2ccc(OC)c(S(=O)(=O)N3CCOCC3)c2)ccc1OCC#N | -27.5 | 
33 | O=c1[nH]c2ccccc2n1C1CCN(CCOc2ccccc2)CC1 | -17.5 | 
34 | CCc1nc2c(OCCOc3ccccc3)cccn2c1N(C)C(=O)c1ccccc1F | 5.45 | 
35 | Cc1ccc(Cc2c(-c3ccc(Cl)cc3)nc3c4ccccc4ccn23)cc1 | -8.7 | 
36 | CC(=O)c1cccc(-c2cnc3c(NC=O)cc(-c4cccc(C(=O)N(C)C)c4)cn23)c1 | -0.766 | 
37 | COc1ccc(CCNC(=O)Cc2ccc(C)cc2)cc1OC | -3.7 | 
38 | O=C1C(=O)N(c2ccccc2)C(c2ccccc2)C1c1ccccc1 (stereo not drawn) | -0.624 | 
39 | Cc1c(C(=O)NCC(c2ccco2)N2CCCC2)oc2ccc(Cl)cc12 (stereo not drawn) |  | 23.1 µM (active)
40 | Cc1cc(C(=O)CCC(=O)NNC(=O)c2ccccc2O)c(C)s1 | -1.01 | 
41 | CNc1cncc(-c2ccc(NS(C)(=O)=O)cc2)n1 |  | 5.8 µM (active)
42 | CCN(CC)CCn1c(/N=C/c2cc(Br)ccc2O)nc2ccccc21 | -22.5 | 

Row | SMILES | activity, negative = toxicity [%] | Potency
43 | CC1(C2CC2)NC(=O)N(CC(=O)N2CCN(c3ccccc3F)CC2)C1=O (stereo not drawn) | -2.54 | 
44 | CCCCCCn1c(=O)n2n(c1=O)C[C@]1(OC(=O)NCc3ccc(OC)c(OC)c3)CN(S(=O)(=O)c3ccc(C)cc3)C[C@]1(O)C2 | -14.7 | 
45 | CC(=O)N1CCN(Cc2cc(=O)oc3cc(C)ccc23)CC1 | -9.52 | 
46 | CCC(=O)N1CCC(C)(C(=O)Nc2cc(OC)c(OC)c(OC)c2)C1 (stereo not drawn) | 26.5 | 
47 | CC(=O)OC[C@@H]1CN(Cc2ccccc2)C[C@H](n2cnc3c(NCc4ccco4)ncnc32)O1 | 19.6 | 
48 | C=CCSC1=C(C#N)C(c2cc(Br)c(O)c(OC)c2)CC(=O)N1 (stereo not drawn) | -15.3 | 
49 | CCCCOC(=O)Nc1nccs1 | 5.67 | 
50 | CCN(CC)C(=O)C1=C(C)N(Cc2ccc(OC)cc2)C(=O)C(CC(=O)NCCCCc2ccccc2)C1 (stereo not drawn) | -0.484 | 
51 | Oc1ccc(N2CCN(C(=S)NCc3ccccc3)CC2)cc1 |  | 16.4 µM (active)
52 | O=C(c1ccc(CS(=O)Cc2ccccc2Cl)o1)N1CCN(c2ccccc2)CC1 (stereo not drawn) | -1.14 | 
53 | Cc1c(/C=N\NC(=O)c2cc3ccccc3o2)c2ccccc2n1C |  | 18.4 µM (active)
54 | CCOC(=O)C(C(=O)OCC)C(C#N)c1ccccc1 (stereo not drawn) | 1.46 | 
55 | COc1cc(/C=C2\Oc3ccc(C#Cc4ccc(O)cc4)cc3C2=O)cc(OC)c1 | -24.1 | 
56 | O=C(COc1ccc(Br)cc1)OCC(=O)c1ccc[nH]1 | -0.3 | 
57 | O=C(NCc1ccccn1)[C@@H]1CCCN1C(=O)[C@@H]1CCCN1C(=O)c1ccccc1 | 0.107 | 
58 | Cn1c(CC(=O)NNC(=O)c2ccccc2F)nc2ccccc21 | 0 | 
59 | CCOc1ccc(NC(=O)c2ccccc2NS(C)(=O)=O)cc1 | 2.92 | 
60 | O=C1/C(=C\c2cccnc2)CN(Cc2ccccc2)C/C1=C\c1cccnc1 |  | 1.84 µM (active)
61 | CCOc1cc(/C=C(\C#N)c2nc(-c3cccs3)c(NC(C)=O)s2)ccc1O |  | 2.91 µM (active)
62 | CCC(O)C1CCN(Cc2cn(-c3ccc(OC)cc3)nc2-c2cccc(F)c2)CC1 (stereo not drawn) |  | 14.6 µM (active)
63 | Cc1ccc(N(Cc2cc3ccccc3[nH]c2=O)C(=O)c2cccs2)cc1 | 0.252 | 
